In PubChem BioAssay (Tox21):
Records with an inconclusive call do not appear. Active and inactive are the calls of the source. The call rests on the fitted dose curve; in most records, active means well fitted activation curve with a large enough effect in the repeat runs; inconclusive means weak or mixed curves; inactive means flat fitted curve, though single readings scatter.

Assay: A CellTox Green Cytotoxicity Assay to monitor cytotoxicity in HEK293 cells - 8 hour (AID 1224884); further: nearly all actives have a fitted effect of over 35% in size
Details: CellTox Green fluorescence; series mostly up to 76.8 µM; cytotoxicity increase: at the top concentration
Source text: National Center for Advancing Translational Sciences [NCATS]
NIH Chemical Genomics Center [NCGC]
U.S. Environmental Protection Agency [EPA]
National Institutes of Environmental Health Sciences [NIEHS]
National Toxicology Program [NTP]
Cell-based models are critical for drug discovery. Determining the natural cytotoxic effects resulting from test compounds is an essential research activity. A CellTox Green Cytotoxicity Assay to monitor cytotoxicity in real time of continues cell culture during 40 hours of the compound treatment was used to screen Tox21 10K library compounds in Hek293 cells. CellTox Green Cytotoxicity Assay is a nonlytic, homogeneous, biofluorescent method to measure cytotoxicity in cell culture after experimental manipulation. The assay system uses a proprietary asymmetric cyanine dye that is excluded from viable cells but preferentially stains the dead cell's DNA. […] Viable cells produce no appreciable increases in fluorescence. Therefore, the fluorescence signal produced by the binding interaction with dead cell DNA is proportional to cytotoxicity.
The mixture of Hek293 cell suspension and reagents were dispensed at 600cells/6 ul/well in 1536-well tissue culture treated black solid bottom plates using a Multidrop dispenser. After the assay plates were incubated at a 37 C/5% CO2 incubator for 5 hours, 23 nL of compounds dissolved in DMSO, positive and negative controls was transferred to the assay plate by a pintool work station. The plates were incubated at 37 C for 40 hours. The fluorescence intensity were measured at 0h, 8h, 16h, 24h, 32h and 40h time points using ViewLux plate reader during compound treatment.
On the % scale 0 is the no-effect control and ±100 the full control effect.

Q: Which “cytotoxicity increase” value does the source give for CCNP(=S)(OC)O/C(C)=C/C(=O)OC(C)C (stereo not given) here?
A: Its value is 7.36% (inactive).

Q: With C=CC1(C)OC(=O)N(c2cc(Cl)cc(Cl)c2)C1=O (stereo not given) as the compound, how does the Potency read?
A: Its Potency is “inactive”.

Q: Which “cytotoxicity increase” value does the source give for O=C(O)c1c(Cl)ccc2cc(Cl)cnc12 here?
A: Its value is -11.1% (inactive).

Q: For CNC(=O)Oc1cc(C)c(N(C)C)c(C)c1, which “cytotoxicity increase” value is on record?
A: The value was -2.71% (inactive).

Q: With C[C@@H](N)[C@@H](O)c1ccccc1 as the compound, how does the “cytotoxicity increase” value read?
A: The value was -2.53% [at 35.3 µM] (inactive).

Q: For ClCCCCl, which “cytotoxicity increase” value is on record?
A: Its value is -7.04% (inactive).

Q: With CC(O)CCl (stereo not given) as the compound, how does the “cytotoxicity increase” value read?
A: Its value is 0.385% (inactive).

Q: With C1CN2CCC1CC2 as the compound, how does the “cytotoxicity increase” value read?
A: Its value is 3.41% [at 35.3 µM] (inactive).

Q: Which “cytotoxicity increase” value does the source give for NCCOS(=O)(=O)O here?
A: The value was 7.06% (inactive).

Q: Which “cytotoxicity increase” value does the source give for Cc1ccc(Cl)c(O)c1 here?
A: Its value is -2.24% [at 35.3 µM] (inactive).

Q: For CCc1cc(OC)c(C[C@H](C)N)cc1OC, which “cytotoxicity increase” value is on record?
A: Its value is 5.6% (inactive).

Q: Which “cytotoxicity increase” value does the source give for CCCCCCCC(=O)Cl here?
A: Its value is -1.44% (inactive).

Q: With CN1C(=O)COc2c(C(=O)NC3CN4CCC3CC4)cc(Cl)cc21 (stereo not given) as the compound, how does the “cytotoxicity increase” value read?
A: The value was -4.5% [at 35.3 µM] (inactive).

Q: For O=S1(=O)OCCO1, which “cytotoxicity increase” value is on record?
A: Its value is -3.19% (inactive).

Q: For CS(=O)(=O)Cl, which “cytotoxicity increase” value is on record?
A: The value was -5.1% (inactive).

Q: Which “cytotoxicity increase” value does the source give for O=c1[nH]oc2c1CCNC2 here?
A: The value was 22.6% [at 35.3 µM] (inactive).

Q: With O=C(Cl)CCl as the compound, how does the “cytotoxicity increase” value read?
A: The value was -8.46% (inactive).

Q: For Cn1c(N)nc2c3cccnc3ccc21, which “cytotoxicity increase” value is on record?
A: Its value is -9.04% (inactive).

Q: With CCCC[N+](=O)[O-] as the compound, how does the “cytotoxicity increase” value read?
A: The value was -4.86% (inactive).

Q: Which Potency does the source give for C[C@H]1CCCC(=O)CCC/C=C/c2cc(O)cc(O)c2C(=O)O1 here?
A: Its Potency is “inactive”.

Q: With CCOC(=O)N(C)N=O as the compound, how does the “cytotoxicity increase” value read?
A: The value was -11.5% (inactive).

Q: Which “cytotoxicity increase” value does the source give for O=C(CCl)NCO here?
A: Its value is 1.68% (inactive).

Q: With CC(C)(O)C(Cl)(Cl)Cl as the compound, how does the “cytotoxicity increase” value read?
A: Its value is -1.06% [at 35.3 µM] (inactive).

Q: With COc1cccc([C@@]2(O)CCCC[C@@H]2CN(C)C)c1 as the compound, how does the “cytotoxicity increase” value read?
A: The value was 3.84% [at 35.3 µM] (inactive).

Q: With ClCCCCCCCl as the compound, how does the “cytotoxicity increase” value read?
A: Its value is -4.97% (inactive).

Q: For NC(=O)OCCCc1ccccc1, which “cytotoxicity increase” value is on record?
A: The value was 1.02% [at 35.3 µM] (inactive).

Q: For C=CCN1CC[C@]23CCCC[C@H]2[C@H]1Cc1ccc(O)cc13, which “cytotoxicity increase” value is on record?
A: The value was -19% [at 35.3 µM] (inactive).

Q: With CCCCS(=O)(=O)Cl as the compound, how does the “cytotoxicity increase” value read?
A: The value was 16.5% (inactive).

Q: With C=C(Cl)CSC(=S)N(CC)CC as the compound, how does the “cytotoxicity increase” value read?
A: Its value is -1.62% (inactive).

Q: Which “cytotoxicity increase” value does the source give for CC[C@H](O)C(C[C@H](C)N(C)C)(c1ccccc1)c1ccccc1 here?
A: The value was -2.98% (inactive).

Q: Which “cytotoxicity increase” value does the source give for C=CC=O here?
A: The value was 5.83% (inactive).

Q: For CCCC(C)(COC(N)=O)COC(N)=O, which “cytotoxicity increase” value is on record?
A: Its value is -8.81% (inactive).

Q: With CCN1CCCC1CNC(=O)C(O)(c1ccccc1)c1ccccc1 (stereo not given) as the compound, how does the “cytotoxicity increase” value read?
A: Its value is -4.97% [at 35.3 µM] (inactive).

Q: For CCOC(=O)CCl, which “cytotoxicity increase” value is on record?
A: Its value is -11.7% (inactive).

Q: With C=CC(=O)OCCN(C)C as the compound, how does the “cytotoxicity increase” value read?
A: The value was -1.24% (inactive).

Q: With S=C=S as the compound, how does the “cytotoxicity increase” value read?
A: Its value is 1.55% (inactive).

Q: With N#CN as the compound, how does the “cytotoxicity increase” value read?
A: Its value is -7.1% [at 200 µM] (inactive).

Q: Which “cytotoxicity increase” value does the source give for CN(C)C(=O)Oc1cc(OC(=O)N(C)C)cc(C(O)CNC(C)(C)C)c1 (stereo not given) here?
A: Its value is -15.2% [at 35.3 µM] (inactive).

Q: With c1cncc([C@@H]2CCCCN2)c1 as the compound, how does the “cytotoxicity increase” value read?
A: The value was 10.1% (inactive).

Q: For CON(C)C(=O)Nc1ccc(Br)cc1, which “cytotoxicity increase” value is on record?
A: Its value is -4.33% (inactive).
